# In PubChem BioAssay (EPA / NIEHS):
# The source made the active and inactive calls. The calls were made as follows: active = hit-call score of the fitted dose curve at least 0.9, where 1 is the maximum; inactive = score below 0.9.
# Experiment: ATG_AP_1_CIS: Attagene CIS-FACTORIAL HepG2 Assay for human Activator Protein 1 (AP-1) (AID 2282931)
# Conditions: HepG2 Attagene cis-factorial AP-1 reporter mRNA; actives raise or lower the signal
# Procedure: ATG_CIS is a cell-based, multiplexed-readout assay that uses HepG2, a human liver cell line, with measurements taken at 24 hours after chemical dosing in a 24-well plate.ATG_AP_1_CIS is one of 52 assay component(s) measured or calculated from the ATG_CIS assay. It is designed to make measurements of mRNA induction, a form of inducible reporter, as detected with fluorescence intensity signals by Reverse transcription polymerase chain reaction (RT-PCR) and Capillary electrophoresis technology.Data from the assay component ATG_AP_1_CIS was analyzed into 1 assay endpoint. This assay endpoint, ATG_AP_1_CIS, was analyzed with bidirectional fitting relative to DMSO as the negative control and baseline of activity. Using a type of inducible reporter, measures of mRNA for gain or loss-of-signal activity can be used to understand the reporter gene at the transcription factor-level as they relate to the gene FOS and JUN. Furthermore, this assay endpoint can be referred to as a primary readout, because this assay has produced multiple assay endpoints where this one serves a reporter gene function. To generalize the intended target to other relatable targets, this assay endpoint is annotated to the dna binding intended target family, where the subfamily is basic leucine zipper.
# Human liver HepG2 cells are transiently transfected with multiple reporter transcription units (MRTUs) in 6-well plates using FuGene 6 reagent (Roche; 3 ml FuGene/1 mg DNA). The MRTU constructs are regulated by a cis-regulating element (promoter). […] A major difference between the CIS and TRANS system is that in CIS activities of endogenous TFs are measured, whereas the TRANS assay evaluates changes in activities of exogenous, chimeric NR-Gal4 proteins. […] At the end of 24 hour incubation, total RNA was isolated using TriZol reagent (Invitrogen). The isolated RNA is then reverse-transcribed using oligo(dT) primer and Mo-MLV reverse transcriptase (Invitrogen) with DNAse I (Ambion) treatment for 30 min. The one-tenth of the produced cDNA was amplified by PCR using Taq DNA polymerase (Invitrogen) and two reporter sequence-specific primers. The PCR products were fluorescently labeled by primer extension with 6-arboxyfluorescein (6-FAM) 5'-labeled reporter sequence-specific primer (2 min at 95 C, 20 s at 68 C and 10 min at 72 C) and these products were digested with 5U of HpaI (New England Biolabs) for 2h at 37 C. The fragments were purified using Qiaquick PCR columns (Qiagen), analyzed on an ABI 3130xL genetic analyzer (Applied Biosystems) with peak positions identified by using a set of X-rhodamine (ROX)-labeled MapMarker1000 molecular weight standards (BioVentures). The raw capillary electrophoresis data was processed using Attagraph software (Attagene).
Structure (SMILES),AC50,outcome
CN1CCN(Cc2cc(-c3ccc4[nH]c(=O)oc4c3)co2)[C@@H](c2ccc(F)cc2)C1,53.9 µM (active),
COc1cccc2c1C(=O)c1c(O)c3c(c(O)c1C2=O)C[C@@](O)(C(=O)CO)C[C@@H]3O[C@H]1C[C@H](N)[C@H](O)[C@H](C)O1,2.15 µM (active),
CC(=O)OCCOCCOCCOC(C)=O,,inactive
CCNc1cccc(C)c1,,inactive
NC(=O)Cn1c(=O)cc(CCN2CCN(c3nccc4sccc34)CC2)c2ccc(F)cc21,,inactive
CCCCCCCC=O,,inactive
Oc1ccc2c(c1)OC[C@@H](N1CCC(O)(c3ccc(F)cc3)CC1)[C@H]2O,,inactive
CCCCc1ccc2c(n1)[C@@H](c1ccc(OC)cc1C[C@H](C)C(=O)O)[C@H](C(=O)O)[C@H]2c1ccc2c(c1)OCO2,,inactive
O=C(O)CCCCC(=O)O,,inactive
CCCCCCCCCCCCCCCCCC(=O)O,,inactive
CCOC(=O)C(C)(C)Oc1ccc(Cl)cc1,,inactive
CCCCCCC(=O)OCC,,inactive
CC1=C(/C=C/C(C)=C/C=C/C(C)=C/CO)C(C)(C)CCC1,168 µM (active),
C=CCOC(=O)c1ccccc1C(=O)OCC=C,25.8 µM (active),
CCCCN(CCCC)CCCC,,inactive
NCCO,,inactive
FC(F)(F)C(F)(F)C(F)(F)C(F)(F)C(F)(F)C(F)(F)CCI,,inactive
Cc1ccc(C)c(O)c1C,,inactive
CCCCCCOCCO,,inactive
Cc1c(C(=O)O)c(O)cc2c1C(=O)c1c(O)c([C@@H]3O[C@H](CO)[C@@H](O)[C@H](O)[C@H]3O)c(O)c(O)c1C2=O,,inactive

Structure (SMILES),AC50,outcome
CCc1c(C(=O)NN2CCCCC2)nn(-c2ccc(Cl)cc2Cl)c1-c1ccc(Br)cc1,3.93 µM (active),
COC(=O)c1ccc(O)cc1,,inactive
CN1CCCC1=O,,inactive
Oc1ccc2ccccc2c1N=Nc1ccccc1,,inactive
CCOc1ccc2c(c1)C(C)=CC(C)(C)N2,100 µM (active),
CN[C@H]1CC[C@@H](c2ccc(Cl)c(Cl)c2)c2ccc(S(N)(=O)=O)cc21,,inactive
CCCc1cc(=O)[nH]c(=S)[nH]1,,inactive
Cc1nc(-c2ccc3c(c2)CCN(CCC2CCC(NC(=O)/C=C/c4ccc(F)cc4)CC2)CC3)no1 (stereo not given),,inactive
CCCCC(CC)COC(=O)CC(C(=O)OCC(CC)CCCC)S(=O)(=O)O (stereo not given),,inactive
COc1ccc2c(c1)c(CC(=O)O)c(C)n2C(=O)c1ccc(Cl)cc1,,inactive
O=C(OCCCCCOC(=O)c1ccccc1)c1ccccc1,,inactive
Cc1ccc(Cl)cc1,,inactive
C=CCc1ccc(O)c(OC)c1,,inactive
c1cc(-c2ccncc2)ccn1,,inactive
O=C(N[C@@H](Cc1ccccc1)[C@@H](O)C(=O)N1C[C@@H](O)[C@@H](O)C1)c1cc2cc(Cl)ccc2[nH]1,159 µM (active),
Cc1ccccc1Cl,,inactive
COc1ccc(S(=O)(=O)N2C(=O)[C@@](c3ccccc3OC)(N3C[C@H](O)C[C@H]3C(=O)N(C)C)c3cc(Cl)ccc32)c(OC)c1,27.6 µM (active),
CC(=O)OC/C=C(\C)CCC=C(C)C,,inactive
Nc1nc(N)c2nc(CNc3ccc(C(=O)N[C@@H](CCC(=O)O)C(=O)O)cc3)cnc2n1,0.00864 µM (active),
C[C@]12C=CC(=O)C=C1CC[C@@H]1[C@@H]2C(=O)C[C@@]2(C)[C@H]1CC[C@]2(O)C(=O)CO,,inactive
